Assay results taken from PubChem BioAssay (NCI).
Compounds without any hit were thinned out: in the full panel of roughly 83,000, 20% have a hit.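 Note: values are percent growth. 100 is the growth of untreated cells, values between 100 and 0 indicate rising inhibition; between -100 and 0 indicates cell death.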 Unmarked numbers belong to inactive results. Active and inactive are the calls of the source. The calls were made as follows: active = growth percent below 10; inactive = the rest.

Tests used:
Test in all cases: NCI-60 one-dose screen, 48 h (100 = growth as untreated, 0 = no growth, -100 = all killed)
Details in all cases: 10 µM unless noted
NCI-H23 lung = tested on: NCI-H23 lung
NCI-H226 lung = tested on: NCI-H226 lung
NCI-H322M lung = tested on: NCI-H322M lung
HOP-62 NSCLC = tested on: HOP-62 NSCLC
NCI-H460 lung = tested on: NCI-H460 lung
HOP-92 NSCLC = tested on: HOP-92 NSCLC
NCI-H522 lung = tested on: NCI-H522 lung
A549/ATCC NSCLC = tested on: A549/ATCC NSCLC
786-0 renal = tested on: 786-0 renal
COLO 205 colon = tested on: COLO 205 colon
DU-145 prostate = tested on: DU-145 prostate
K-562 leukemia = tested on: K-562 leukemia
MALME-3M melanoma = tested on: MALME-3M melanoma
MDA-MB-231 breast = tested on: MDA-MB-231 breast
RXF 393 renal = tested on: RXF 393 renal
SF-268 CNS = tested on: SF-268 CNS
SF-295 CNS = tested on: SF-295 CNS
SF-539 CNS = tested on: SF-539 CNS
UACC-257 melanoma = tested on: UACC-257 melanoma
M14 melanoma = tested on: M14 melanoma

| Compound | growth (NCI-H23 lung) | growth (NCI-H226 lung) | growth (NCI-H322M lung) | growth (HOP-62 NSCLC) | growth (NCI-H460 lung) | growth (HOP-92 NSCLC) | growth (NCI-H522 lung) | growth (A549/ATCC NSCLC) | growth (786-0 renal) | growth (COLO 205 colon) | growth (DU-145 prostate) | growth (K-562 leukemia) | growth (MALME-3M melanoma) | growth (MDA-MB-231 breast) | growth (RXF 393 renal) | growth (SF-268 CNS) | growth (SF-295 CNS) | growth (SF-539 CNS) | growth (UACC-257 melanoma) | growth (M14 melanoma) |
| --- | --- | --- | --- | --- | --- | --- | --- | --- | --- | --- | --- | --- | --- | --- | --- | --- | --- | --- | --- | --- |
| Cn1ccnc1C(=O)/C=C/c1ccc(C(=O)Nc2ccccc2O)cc1 | 30.6% | 63.4% | 45.3% | 12.7% | 8.78% (active) | 81.4% | 60.4% | 31.2% | 9.95% (active) | 56.5% | 45.6% | 7.38% (active) | 57.8% | 46.2% | 21.7% | 13.2% | 6.78% (active) | -19.3% (active) | 48.6% | 71.5% |
| O=C1c2c(c3c4ccccc4[nH]c3c3ccc4ccccc4c23)C(=O)N1CCN1CCNCC1 | 72.4% | 76% | 89.2% | 61.3% | -69.2% (active) | 78.3% | 66.2% | -21% (active) | 79.7% | 79.1% | 8.13% (active) | -41.5% (active) | 80.7% | -66.8% (active) | 91.6% | 80.1% | 89.4% | 82.6% | 109% | 6.23% (active) |
| COC1=CC(c2ccc[nH]2)=N/C1=C\c1[nH]c(C)c(C)c1CCC(=O)OCc1ccccc1 | -9.49% (active) | -2.19% (active) | 54.5% | -3% (active) | 18.6% | -27.8% (active) | -38.7% (active) | 10.1% | -38.8% (active) | -64.8% (active) | 18.4% | -7.62% (active) | -64.8% (active) | -49.5% (active) | -35.2% (active) | 5.89% (active) | -60.1% (active) | -52.3% (active) | -49% (active) | -60.8% (active) |
| C/C(=N\O)c1ccc(Cl)cc1 | 110% | 106% | 123% | 95.7% | 112% | 65.3% | 105% | 97.9% | 107% | 108% | 121% | 100% | 137% | 116% | 141% | 127% | 118% | 114% | 89.5% | 114% |
| COc1cc2nc3cc([N+](=O)[O-])ccc3c(NCCNCC(C)O)c2cc1OC (stereo not given) | -27.8% (active) | -11.1% (active) | -11.9% (active) | -19.2% (active) | -40.2% (active) | -42.1% (active) | -26.6% (active) | -26.8% (active) | -3.6% (active) | -76.6% (active) | -7.42% (active) | 0.179% (active) | -74.1% (active) | -39.5% (active) | -56% (active) | -15.4% (active) | 17.1% | -21.6% (active) | -56% (active) | -66.1% (active) |
| CCCCCN1C(=O)/C(=c2\sc3n(c2=O)C2C(NN=3)N(CC)C(=O)N2CC)c2ccccc21 (stereo not given) | 12.1% | 9.26% (active) | 21.2% | 9.45% (active) | -74.6% (active) | 3.79% (active) | -28% (active) | -85% (active) | -61.6% (active) | 0.959% (active) | -67.1% (active) | -71.9% (active) | -32.4% (active) | -30.8% (active) | -28.9% (active) | -2.82% (active) | -24.8% (active) | -90.2% (active) | 31.5% | -9.92% (active) |
| Cc1c(-c2ccc(O)cc2)n(Cc2ccc(OCCN3CCCCCC3)cc2)c2ccc(O)cc12 | 77% | 89.7% | 92.3% | 80.6% | 89.3% | 59.3% | 75.5% | 72.5% | 75.7% | 106% | 87% | -6.6% (active) | 69.5% | 82.3% | 49.9% | 74.2% | 99.1% | 61.7% | 81.6% | 63.5% |
| N#CSc1c[nH]c2cccc(/C=C/C(=O)/C=C(/C=C/c3cccc4[nH]cc(SC#N)c34)OB(F)F)c12 | -45.4% (active) | -75.9% (active) | 53.7% | -26.1% (active) | 4.16% (active) | -62.1% (active) | -65.2% (active) | -8.65% (active) | -51.6% (active) | -60% (active) | -69.4% (active) | -14.8% (active) | -52.8% (active) | -42.3% (active) | -77.6% (active) | 8.33% (active) | -4.04% (active) | -8.18% (active) | -50.6% (active) | -40.9% (active) |
| CCOC(=O)C1=C(N)Oc2c(sc3c(F)cccc23)C1c1ccc(O)cc1 (stereo not given) | 30.8% | 55.2% | 67.5% | 55.4% | 30.4% | 34.6% | 26.9% | 40.5% | 59.6% | 79.5% | 66.8% | 12.6% | 54.4% | 36.9% | 46.1% | 37% | 56.3% | 42.5% | 49.8% | 22.9% |
| CC1=C([Se]CC(OC(=O)CC[Se]c2ccccc2)C(=O)NC(C)(C)C)C(=O)c2ccccc2C1=O (stereo not given) | -45.6% (active) | -49.4% (active) | -51.9% (active) | -36.1% (active) | -49.2% (active) | -74.5% (active) | -38.7% (active) | -1.39% (active) | -90.2% (active) | -90.1% (active) | -94.8% (active) | -11.3% (active) | -57.2% (active) | -41.7% (active) | -87.5% (active) | -88.9% (active) | -36.2% (active) | -99% (active) | -87.3% (active) | -77.8% (active) |
| Nc1n[nH]c2ccc([C@H]3[C@@H]4C5CCC(C5)[C@@H]4c4c(ccc5[nH]ncc45)N3S(=O)(=O)C3CC3)cc12 (stereo not given in full) | 16.3% | -16.9% (active) | 38.6% | 41.1% | 5.9% (active) | 67.7% | 7.23% (active) | 17.1% | 31.3% | -0.398% (active) | 17.9% | 13.6% | 61.4% | -9.16% (active) | 26.2% | 37.1% | 12.6% | -25.5% (active) | 63.8% | 7.92% (active) |
| O=C(C[C@]1(O)C(=O)Nc2ccccc21)c1cccc(C(F)(F)F)c1 | 92.5% | 86.3% | 84.4% | 78.8% | 97.4% | 77.3% | 87.1% | 99.2% | 95.7% | 89.5% | 99.2% | 96% | 83.1% | 91% | 101% | 85.8% | 96.3% | 88% | 99.7% | 93.1% |
| OB1OCc2cc(/C=C/c3cccc(C(F)(F)F)c3)ccc21 | 21.6% | -10.2% (active) | 20.7% | -17.7% (active) | -10.1% (active) | -27.9% (active) | 3.78% (active) | 1.8% (active) | -27.2% (active) | 25.6% | -6.62% (active) | 11.4% | 9.86% (active) | -33.9% (active) | -40.3% (active) | 10.6% | 7.3% (active) | -58.9% (active) | 37.1% | -7.54% (active) |
| O=C(/C=C(/C=C/c1ccc2[nH]ccc2c1)OB(F)F)/C=C/c1ccc2[nH]ccc2c1 | -26.6% (active) | -59.5% (active) | 27.5% | -16.5% (active) | 0.421% (active) | 4.49% (active) | -68.5% (active) | -53.6% (active) | -57.1% (active) | -38.4% (active) | 3.56% (active) | -21.9% (active) | 31.1% | 12.2% | -57.6% (active) | 16.7% | -25.4% (active) | -7.54% (active) | 43.3% | -27.5% (active) |
